Compound activity as filed in PubChem.
Only a selection was taken, and hits are over-represented in it overall.
NTMT1 inhibitor: blocks human N-terminal methyltransferase 1 activity; Potency, µM (series often up to 114 µM), without a hit: at the top dose activity change, negative = inhibition, hits mostly inhibitors; 2.5% of 59,000 active; NTMT1 MTase-Glo SAH luminescence, purified enzyme; Q9BV86; AID 1645870;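 also: potency is read from the fitted curve at half-maximal effect; plate controls were DMSO vehicle for no effect and no enzyme for full effect; nearly all actives have a fitted effect of over 65% in size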
Target sequence (Q9BV86 whole entry, looked up): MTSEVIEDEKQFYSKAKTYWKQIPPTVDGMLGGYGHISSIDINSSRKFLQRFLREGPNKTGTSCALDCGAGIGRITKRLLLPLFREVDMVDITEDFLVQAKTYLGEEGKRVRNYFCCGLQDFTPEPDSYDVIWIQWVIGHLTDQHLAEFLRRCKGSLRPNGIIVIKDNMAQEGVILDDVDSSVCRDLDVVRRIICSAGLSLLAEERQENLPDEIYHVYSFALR
TSG101-PTAP inh: inhibitors of HIV-1 PTAP binding to human TSG101, validation. Potency, µM (series often up to 115 µM), actives largely listed as inhibitors. Fluorescence polarization, FITC-PTAP peptide/Tsg101, 20 min. AID 1347069. 44,000 tested, under 10 active; also: potency is read from the fitted curve at half-maximal effect; 0% is about no effect
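FITC-labeled PTAP peptide (50 nM final) binding to Tsg101 binding domain (10 uM final) read by fluorescence polarization after 20 min at r.t. in HEPES pH 7.5 buffer. Actives by CRC class, <25 µM.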
B2AR arrestin ag: agonists recruiting beta-arrestin to human beta2-adrenergic receptor; P07550; HTLA Tango cells, beta-arrestin recruitment, luciferase luminescence, 18 h; Potency, µM (doses to about 46.1 µM), most hits filed as activators; 44,000 tested, under 10 active;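 also: potency is read from the fitted curve at half-maximal effect; 0% = DMSO and full agonism = EC100 isoproterenol or metaproterenol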
Target sequence (P07550 whole entry, looked up): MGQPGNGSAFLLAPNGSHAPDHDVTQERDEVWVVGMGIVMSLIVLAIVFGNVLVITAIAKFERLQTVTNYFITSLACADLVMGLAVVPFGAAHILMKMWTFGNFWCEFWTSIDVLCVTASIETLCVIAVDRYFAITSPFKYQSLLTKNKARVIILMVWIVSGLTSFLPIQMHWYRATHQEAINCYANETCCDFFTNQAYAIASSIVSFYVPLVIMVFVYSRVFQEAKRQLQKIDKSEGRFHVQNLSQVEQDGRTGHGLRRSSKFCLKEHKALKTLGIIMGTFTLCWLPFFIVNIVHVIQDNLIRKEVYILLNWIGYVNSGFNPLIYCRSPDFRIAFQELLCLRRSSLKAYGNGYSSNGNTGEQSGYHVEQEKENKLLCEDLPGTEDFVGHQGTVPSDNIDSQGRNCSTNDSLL
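First, Tango cells carrying beta2-AR and beta-arrestin fusions received compound up to 46 microM. After 18 hr at 37 degrees C, luciferase substrate was added for 15 minutes, then luminescence gave %Activity for curve fitting.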
GALK inhibitor: inhibits human galactokinase. Potency, µM (highest dose often 57.5 µM), for the others: at the highest dose activity, negative = inhibition, most hits filed as inhibitors. recombinant GALK, Kinase-Glo ATP luminescence, 1 h. P51570. AID 1347072. 44,000 tested, under 10 active;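 also: plate controls were full GALK reaction for no effect and reaction lacking GALK for full effect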
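Luminescent ATP-depletion readout (Kinase-Glo Plus) after 1 h room-temperature incubation of human GALK (5 nM) with galactose 100 µM and ATP 35 µM, pH 8.0 HEPES/Mg2+ buffer; compounds tested in qHTS format.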
HTT-AS promoter: activators of huntingtin-antisense promoter activity | HEK293 HTT-AS promoter firefly luciferase reporter, 24 h; response scale: percent change from vehicle, -100% = no light | Potency, µM (titrated, usually from 57.5 µM), for the others: at the highest dose activity change, positive = activation, hits mostly activators | 0.24% of 48,000 active | AID 1508624; also: potency is read from the fitted curve at half-maximal effect; nearly all actives have a fitted effect of over 55% in size
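Quantitative HTS used concentration series of up to 57.5 uM final on HEK293 luciferase reporter cells, 24 h at 37 degrees C. Readout was Dual-Glo firefly luminescence.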
HTT promoter inh: inhibits huntingtin promoter activity; HEK293 HTT promoter firefly luciferase reporter, 24 h; Potency, µM (highest dose often 57.5 µM), inactives show at the top dose activity change, negative = inhibition, actives largely listed as inhibitors; 0.93% of 48,000 active; also: potency is read from the fitted curve at half-maximal effect; nearly all actives have a fitted effect of over 50% in size
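HEK293 Fluc reporter, 2,500 cells/well, 24 h pre-culture; cpds up to 57.5 uM final, 24 h 37 degrees C; Dual-Glo, 10 min RT; normalized vehicle = 0%, zero RLU = -100%.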
* marks the source's active call; other numbers are inactive results; i = inactive; ? = inconclusive; . = no result shown; ! = a repeat was not active; [ ] = another dose, or the depositor's remark. Calls follow the shape of the dose curve; as a rule, active = well fitted curve in the direction sought with a large enough effect; inconclusive = small, poorly fitted or top-dose-only effect, or another doubt; inactive = no such curve, though single readings can be large; an effect the other way counts as inactive or inconclusive.

SMILES | NTMT1 inhibitor | TSG101-PTAP inh | B2AR arrestin ag | GALK inhibitor | HTT-AS promoter | HTT promoter inh
O=C(Nc1ccc(Oc2ccccc2)cc1)c1ccc(F)c(S(=O)(=O)N2CCN(c3ccccc3F)CC2)c1 | 4% | i | i | 2% | -44% | 2µM*
CCOc1ccc(CCNC(=O)CCc2c(C)nc3cc(-c4ccccc4OC)nn3c2C)cc1 | -4% | i | i | 9% | -81% | 13µM*
O=C(Nc1cccc(C(F)(F)F)c1)c1ccc(F)c(S(=O)(=O)N2CCc3ccccc3C2)c1 | 23% | i | i | -6% | -40% | 28µM*
O=C(OCC#CCSc1nnc(-c2ccc3ccccc3c2)o1)c1cccc(F)c1 | 10%[57.5 µM] | . | . | . | . | .
COc1ccc(NC(=O)Cn2c(=O)oc3ccccc32)cc1 | 89µM* | i | i | 0% | -9% | -2%
CSc1ccc(C(=O)/C=C/c2cc(C)c(OC(C)(C)C(=O)O)c(C)c2)cc1 | 7%[228 µM] | . | . | . | . | .
CC(C)c1ccc(NC(=O)c2ccc(F)c(S(=O)(=O)N3CCN(c4ccccc4F)CC3)c2)cc1 | 14% | i | i | 0% | -13% | ?
CC1(C)OB(c2ccc(O)c3ncc(N4CCNCC4)cc23)OC1(C)C | 79µM* | . | . | . | . | .
Cc1ccc(S(=O)(=O)Nc2ccc(C)cc2C(=O)Nc2nc(-c3ccccc3)cs2)cc1 | -6% | . | . | . | . | .
CCc1cccc(NC(=O)Nc2ccc3c(c2)N(C)C(=O)c2ccccc2S3)c1 | 5% | i | i | ? | -38% | 32µM*
O=S(=O)(c1ccccc1)n1nc(-c2ccco2)nc1NCc1ccccc1 | -1% | i | i | 9% | 13µM* | 37%
CN1CCN(c2ccc3nc(-c4cc(C(C)(C)C)c(OCCCC(=O)NCCCN=[N+]=[N-])c(C(C)(C)C)c4)[nH]c3c2)CC1 | 0% | . | . | . | . | .
Cc1csc(CNc2ncnc3ccc(-c4ccc5c(c4)OCO5)cc23)n1 | -27% | . | . | . | . | .
Cc1c(C(=O)N2CCOc3ccc(-c4ccc(N)nc4)cc3C2)ccc(S(C)(=O)=O)c1F | 50µM*! | . | . | . | . | .
C[C@@H](N[C@H]1CCCC[C@@H]1NC(=O)c1ccc(Cl)cc1)c1cccc2ccccc12 | -2%[57.5 µM] | . | . | . | . | .
COCCNc1cc(NC(=O)N2CCCc3cc(CN4CCN(C)CC4=O)c(C=O)nc32)ncc1C#N | 20%[29.8 µM] | . | . | . | . | .
O=C(Nc1ccc(S(=O)(=O)Nc2nc(-c3ccccc3)cs2)cc1)c1ccc2ccccc2c1 | -10% | . | . | . | . | .
Fc1cccc(CSc2nc3ncc(Br)cc3[nH]2)c1 | -9% | . | . | . | . | .
COc1ccccc1N1CCN(S(=O)(=O)c2cc(C(=O)Nc3ccc(Oc4ccccc4)cc3)ccc2F)CC1 | 4% | i | i | -6% | -42% | 1.4µM*
O=C1CCCC2=C1C(c1c(Cl)cccc1Cl)N=C(Nc1nc3ccccc3o1)N2 (stereo not given) | 7% | . | . | . | . | .
CCc1ccc(C2Sc3ccccc3NC3=C2C(=O)c2ccccc23)cc1 (stereo not given) | -14% | i | i | 8% | -1% | ?
CCOC(=O)c1[nH]c2c(c1C)CCC(c1ccco1)C2 (stereo not given) | -1% | . | . | . | . | .
O=C(CSc1nnc(-c2ccc([N+](=O)[O-])cc2)o1)Nc1ccccc1 | 8% | i | i | -3% | 1.8µM* | 67%
Oc1ccc(CNc2cc(Cl)ccn2)c2cccnc12 | -5% | . | . | . | . | .
Cc1cc(C)cc(NC(=O)c2cc(S(=O)(=O)N3CCC(C)CC3)cn2C)c1 | 89µM* | i | i | -1% | -26% | -20%
SMILES | NTMT1 inhibitor | TSG101-PTAP inh | B2AR arrestin ag | GALK inhibitor | HTT-AS promoter | HTT promoter inh
Cc1ccc(-c2nc(NC(=O)CSc3cc(C)c4ccccc4n3)ns2)cc1 | 40µM* | i | i | 0% | -3% | 1%
Cn1cncc1[C@@](N)(c1ccc(Cl)cc1)c1ccc2c(c1)c(-c1cccc(Cl)c1)cc(=O)n2C | 22µM*! | . | . | . | -36% | -29%
COc1ccc(-c2ccc(=O)n(CC(=O)NCCc3ccccc3)n2)cc1OC | -3% | . | . | . | . | .
CC(C)c1ccccc1Cc1cc(C(=O)Nc2ccc(S(=O)(=O)c3ccccc3C(C)(C)C)cc2)c(O)c(O)c1O | 71µM*! | . | . | . | -36% | ?
O=C(NCCc1nc2ccccc2n1CCOc1ccc(C(F)(F)F)cc1)C1CCCCC1 | 4%[57.5 µM] | . | . | . | . | .
CC(=O)O[C@@H](CO[C@@H]1O[C@H](CO)[C@H](O)[C@H](O)[C@H]1O)[C@]1(C)C=C2CC[C@@H]3C(C)(C)[C@@H](O)CC[C@@]3(C)[C@@H]2CC1 | 5%[29.8 µM] | . | . | . | . | .
COc1ccc(C2CC(=O)N3CN(C4CCCCC4)CSC3=C2C#N)cc1 (stereo not given) | 13µM* | i | i | 6% | 5% | 7%
CC1=C(C(=O)Nc2ccc(C)cc2)C(c2ccccc2Br)N=C(Nc2nc3ccccc3o2)N1 (stereo not given) | 19% | . | . | . | . | .
Cc1nc2cc(-c3ccccc3)nn2c(C)c1CCC(=O)N1CCN(c2ccc(F)cc2)CC1 | 26% | i | i | 7% | -75% | 2µM*
CN1CCCN=C1/C=C/c1cccs1 | 50µM*! | . | . | . | -8% | -5%
O=C(Nc1cc(Cl)cc(Cl)c1)c1ccc(F)c(S(=O)(=O)NCc2ccccc2Cl)c1 | 13% | i | i | 2% | -32% | ?
CN1CC2CN(c3ccc4oc5ccccc5c(=O)c4c3)CC2C1 (stereo not given) | -1%[29.8 µM] | . | . | . | . | .
COc1ccc(CN2C(=O)c3ccccc3NC2c2ccc(OC)c(COc3c(C)cc(NC(C)=O)cc3C)c2)cc1 (stereo not given) | 0% | . | . | . | . | .
O=C(Nc1nc(-c2ccccc2)cs1)c1ccncc1NS(=O)(=O)c1cccc2cccnc12 | 50µM* | . | . | . | . | .
COc1cc(O)c(C(CC(=O)N2CCCC(C)(C)C2)c2ccc3c(c2)OCO3)c(OC)c1 (stereo not given) | 16% | . | . | . | . | .
